Reference: PubChem BioAssay (NCI)
Where “and” joins values, the source holds several entries; their conditions need not be identical. Equal entries are not always repeated. This is part of a sample that, as a whole, favours compounds with a hit. Of some 83,000 tested, about 20% had one in any assay.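 Results are percent growth after 48 hours of single-concentration exposure. 100 means growth as in untreated cells, lower positive values show inhibition; negative values down to -100 show cell death.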 A number with no mark means an inactive call. Calls of active or inactive are those of the source. Rule for the calls: active = growth percent below 10; inactive = the rest.

The molecules below were run on UACC-62 melanoma (assay: NCI-60 one-dose screen, 48 h (100 = growth as untreated, 0 = no growth, -100 = all killed)). Details: 10 µM unless noted.
`O=C1/C(=C/c2cccc3c2OCO3)Cc2c(F)cc(Br)cc21` was tested, and the growth was 91.8%. In the case of `CC(C)(C)C(=O)C1CC(C#N)=C2C=Cc3c(ccc4ccccc34)N21` (centres undefined), the growth is reported as 91.1%. Molecule `Cc1ccc(C(=O)Nc2cc(-c3ccncc3)cc(C(F)(F)F)c2)cc1C#Cc1cnc2cccnn12` has a growth of 14.4%. `CCOc1ccc(-c2cc(-c3cc(C(C)C)c(O)cc3C)nn2-c2ccc(S(N)(=O)=O)cc2)cc1` was tested, and the growth was 24%. With `N#Cc1ccc(C(=O)CSc2nc3c(c(Nc4ccc(S(N)(=O)=O)cc4)n2)CCC3)cc1` the growth was 83.1%. Molecule `COc1ccc2c(c1)C(Sc1ccc(Cl)cc1)c1c(nc(N)c(C#N)c1N)O2` (centres undefined) has a growth of 64.3%. In the case of `Fc1ccccc1CNc1nc(SCCN2CCOCC2)nc2c1cnn2CC(Cl)c1ccc(Br)cc1` (centres undefined), the growth is reported as -4.51% (active). `COc1ccc(-c2nnc3c(/C=C/c4ccc(Br)cc4)nc4ccccc4n23)cc1` showed a growth of 40.8%. `Cc1nn(-c2ccccc2)c2ncn(CC(=O)N/N=C/c3ccccc3O)c(=O)c12` showed a growth of 34.3%. Molecule `CCOC(=O)c1ccc(NC(=S)NC(=O)c2cccc(NC(=O)c3ccc(C)cc3)c2)cc1` has a growth of 74.9%. For `COc1cc(/C=C/C(=O)c2cnn(-c3cc(=O)[nH]c4ccc(Cl)cc34)c2C)cc(OC)c1OC`, the growth was -49.1% (active). In the case of `Cc1[nH]nc2ccc3nc(-c4cnn(CCO)c4)c4c(c3c12)CCCC4`, the growth is reported as 34.8%. `CCC1(OC(=O)c2ccccc2SSCCOC(=O)CCCCC2SCC3NC(=O)NC32)C(=O)OCc2c1cc1n(c2=O)Cc2cc3ccccc3nc2-1` (centres undefined) gave a growth of 17.7%. With `CN(C)c1nc(NCCNS(=O)(=O)c2ccc(C(=O)/C=C/c3ccc(Cl)cc3)cc2)nc(N2CCOCC2)n1` the growth was 52.5%. For `C[C@@H]1CN(c2ccc3ncc(C#Cc4cncc(C(=O)Nc5ccc(CN6CCN(C)CC6)c(C(F)(F)F)c5)c4)n3n2)C[C@@H](C)O1`, the growth was -65.6% (active). `O=C1Nc2ccccc2/C1=C\c1ccc(OCC(=O)c2ccc(Br)cc2)cc1` was tested, and the growth was 52.6%. In the case of `COc1ccc(NC(=O)NN2C(=O)c3ccccc3N(C)C2c2ccc(OC)cc2)cc1` (centres undefined), the growth is reported as 78.1%. Work on `COc1ccc2c(c1)N=c1c-2cc2c(O)[nH]c(=S)n2c1=O` yielded a growth of 34.4%. `CCC(=O)c1c2c(c3ccc4c5ccccc5ccc4n13)C(=O)c1ccccc1C2=O` gave a growth of 54.9%. `CC1=C(C(=O)Nc2ccccc2)C(c2cccc(Cl)c2Cl)n2c(nc3ccccc32)N1` (centres undefined) showed a growth of 46.7%. `COc1cc(/C=N/NC(=O)c2ccc(OCc3nc4ccc(C)cc4[nH]3)cc2)cc(OC)c1OC` showed a growth of 29.9%. In the case of `Cc1ccc(C2CC(c3ccc(NC(=S)Nc4ccccc4)cc3)=NN2c2ccc(S(N)(=O)=O)cc2)cc1` (centres undefined), the growth is reported as 17%. For `Nc1cc2ccccc2c(=O)n1NC(=O)c1ccc(Br)cc1`, the growth was 80.6%. `COc1cc(C2CC(c3ccc(S(=O)(=O)NCCNc4nc(N(C)C)nc(N5CCOCC5)n4)cc3)=Nc3c(N)nc(N)nc3N2)cc(OC)c1OC` (centres undefined) showed a growth of 93.7%. For `Cn1cc(-c2cc(N)n3nc(-c4c[nH]c5ccccc45)cc3n2)c2ccccc21`, the growth was -96.5% (active). In the case of `COc1ccc2[nH]c(=O)c(CSc3ccccc3Nc3nccc(-c4ccc(C(F)(F)F)cc4)n3)cc2c1`, the growth is reported as 47.9%.

The molecules below were run on LOX IMVI melanoma in the same assay as above. Details: 10 µM unless noted.
`CCc1ccccc1-c1nc(CN[C@@H]2C[C@@H]3C[C@H]([C@H]2C)C3(C)C)c(C)o1` was tested, and the growth was -94.4% (active). Work on `Cc1ccccc1Nc1nnc(-c2c[nH]c3ccccc23)o1` yielded a growth of 29.1%. With `Cc1ccc(/C=C/C(=O)c2ccc(S(=O)(=O)NCCNc3nc(N(C)C)nc(N4CCOCC4)n3)cc2)cc1` the growth was 42.1%. In the case of `COC(=O)c1c(C(=O)OC)c2ccc3c4ccccc4ccc3n2c1C(=O)C(C)Br` (centres undefined), the growth is reported as -5.75% (active). Work on `COc1cc(CNC(=O)C[C@H](C)CCC=C(C)C)ccc1OCc1cn(-c2ccc(Cl)cc2Cl)nn1` yielded a growth of 80.7%. For `Cc1cc(C(NC(=O)C2CC3(CC(Nc4cccc5c4C(=O)N(C4CCC(=O)NC4=O)C5=O)C3)C2)c2ccc3c(c2)OC(F)(F)O3)c(O)c2ncccc12` (centres undefined), the growth was -4.96% (active). With `O=C(CSc1nnc(-c2ccc(-c3nc4ccc(Cl)cc4[nH]3)cc2)o1)Nc1ccc(Br)cc1` the growth was -100% (active). `COc1ccc(-c2nc3ccccc3n2CC(=O)N=Nc2c(O)[nH]c3ccc(OC)cc23)cc1` was tested, and the growth was 56.8%. With `Nc1cccc(-n2c(COc3ccc(I)cc3)nc3ccccc32)c1` the growth was 80% and 101%. `COC(=O)c1cc(C(=O)C(Br)Br)n2c1ccc1c3ccccc3ccc12` showed a growth of 41.4%. `O=C(NN1C(=O)/C(=C/C=C/c2ccc([N+](=O)[O-])o2)SC1=S)c1ccc([N+](=O)[O-])cc1` was tested, and the growth was -97.1% (active). With `Cc1ccc2nc(NC(=O)Nc3cccc(Cl)c3)sc2c1` the growth was 88.1%. Molecule `O=C1/C(=C/c2cccc3c2OCO3)Cc2c(F)cc(Br)cc21` has a growth of 99.8%. Molecule `CC(C)(C)C(=O)C1CC(C#N)=C2C=Cc3c(ccc4ccccc34)N21` (centres undefined) has a growth of 95.5%. `Cc1ccc(C(=O)Nc2cc(-c3ccncc3)cc(C(F)(F)F)c2)cc1C#Cc1cnc2cccnn12` showed a growth of 11.1%. `CCOc1ccc(-c2cc(-c3cc(C(C)C)c(O)cc3C)nn2-c2ccc(S(N)(=O)=O)cc2)cc1` showed a growth of 17.9%. In the case of `N#Cc1ccc(C(=O)CSc2nc3c(c(Nc4ccc(S(N)(=O)=O)cc4)n2)CCC3)cc1`, the growth is reported as 1.66% (active). For `COc1ccc2c(c1)C(Sc1ccc(Cl)cc1)c1c(nc(N)c(C#N)c1N)O2` (centres undefined), the growth was -2.6% (active). In the case of `Fc1ccccc1CNc1nc(SCCN2CCOCC2)nc2c1cnn2CC(Cl)c1ccc(Br)cc1` (centres undefined), the growth is reported as 1.88% (active). `COc1ccc(-c2nnc3c(/C=C/c4ccc(Br)cc4)nc4ccccc4n23)cc1` was tested, and the growth was -87.9% (active). With `Cc1nn(-c2ccccc2)c2ncn(CC(=O)N/N=C/c3ccccc3O)c(=O)c12` the growth was 10.4%. Molecule `CCOC(=O)c1ccc(NC(=S)NC(=O)c2cccc(NC(=O)c3ccc(C)cc3)c2)cc1` has a growth of 51.9%. In the case of `COc1cc(/C=C/C(=O)c2cnn(-c3cc(=O)[nH]c4ccc(Cl)cc34)c2C)cc(OC)c1OC`, the growth is reported as -60.8% (active). `Cc1[nH]nc2ccc3nc(-c4cnn(CCO)c4)c4c(c3c12)CCCC4` gave a growth of 25.1%. `CCC1(OC(=O)c2ccccc2SSCCOC(=O)CCCCC2SCC3NC(=O)NC32)C(=O)OCc2c1cc1n(c2=O)Cc2cc3ccccc3nc2-1` (centres undefined) was tested, and the growth was 33.9%. For `CN(C)c1nc(NCCNS(=O)(=O)c2ccc(C(=O)/C=C/c3ccc(Cl)cc3)cc2)nc(N2CCOCC2)n1`, the growth was -94.3% (active). In the case of `C[C@@H]1CN(c2ccc3ncc(C#Cc4cncc(C(=O)Nc5ccc(CN6CCN(C)CC6)c(C(F)(F)F)c5)c4)n3n2)C[C@@H](C)O1`, the growth is reported as -96.8% (active). `O=C1Nc2ccccc2/C1=C\c1ccc(OCC(=O)c2ccc(Br)cc2)cc1` gave a growth of 28.9%. `COc1ccc(NC(=O)NN2C(=O)c3ccccc3N(C)C2c2ccc(OC)cc2)cc1` (centres undefined) showed a growth of 98.1%. In the case of `COc1ccc2c(c1)N=c1c-2cc2c(O)[nH]c(=S)n2c1=O`, the growth is reported as 32.6%. With `CCC(=O)c1c2c(c3ccc4c5ccccc5ccc4n13)C(=O)c1ccccc1C2=O` the growth was 50.1%. Work on `CC1=C(C(=O)Nc2ccccc2)C(c2cccc(Cl)c2Cl)n2c(nc3ccccc32)N1` (centres undefined) yielded a growth of 49.5%. Work on `COc1cc(/C=N/NC(=O)c2ccc(OCc3nc4ccc(C)cc4[nH]3)cc2)cc(OC)c1OC` yielded a growth of 40.4%. For `Cc1ccc(C2CC(c3ccc(NC(=S)Nc4ccccc4)cc3)=NN2c2ccc(S(N)(=O)=O)cc2)cc1` (centres undefined), the growth was 14.9%. Work on `Nc1cc2ccccc2c(=O)n1NC(=O)c1ccc(Br)cc1` yielded a growth of 84.2%. Work on `COc1cc(C2CC(c3ccc(S(=O)(=O)NCCNc4nc(N(C)C)nc(N5CCOCC5)n4)cc3)=Nc3c(N)nc(N)nc3N2)cc(OC)c1OC` (centres undefined) yielded a growth of 94.3%. In the case of `Cn1cc(-c2cc(N)n3nc(-c4c[nH]c5ccccc45)cc3n2)c2ccccc21`, the growth is reported as -78.2% (active). In the case of `COc1ccc2[nH]c(=O)c(CSc3ccccc3Nc3nccc(-c4ccc(C(F)(F)F)cc4)n3)cc2c1`, the growth is reported as 7.62% (active).
